For assay [1], the target named is Nuclear receptor coactivator 3 (Homo sapiens) (UniProt Q9Y6Q9). Description: SRC3 coactivator transcriptional activity inhibitors, confirmation, cell-based, luminescence, quadruplicate (AID 588792).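 Note: 0% = DMSO treated cells and 100% = gossypol at 36 µM.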 Particulars: HEK293 GAL4-SRC3 luciferase reporter, at 3.6 µM, active compounds read high. (In general: Reporter assays use an easily measured gene product as a stand-in for the process of interest.)

Assay [2] has as its system transactivating tegument protein VP16 (Human herpesvirus 1), Gal4-VP16 luciferase reporter. Description: VP16 transactivation inhibitors, counter-screen for SRC3 inhibitor project, cell-based, luminescence, high throughput (AID 588794; in the data active = inhibition above about 30%). The note with it: mammalian cells, VP16-driven luciferase reporter luminescence; at 3.6 µM; active compounds read high.
Assay [3] has as its target Nuclear receptor coactivator 1 (Homo sapiens) (UniProt Q15788). Description: SRC1 coactivator transcriptional activity inhibitors, confirmation, cell-based, luminescence, quadruplicate (AID 588820;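 active = mean inhibition above 46.68%, the untreated control wells mean plus 3 SD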;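 note: 0% = DMSO wells and 100% = gossypol 36 µM treated wells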). The note with it: HEK293 GAL4-SRC1 luciferase reporter, at 3.6 µM, active compounds read high.
A short description of assay [4]: VP16 transactivation inhibitors, counter-screen for SRC1 inhibitor project, cell-based, luminescence, high throughput (AID 588824; in the data active = inhibition above about 25%). The note with it: cell-based VP16 transactivation luciferase luminescence; at 3.6 µM; active compounds read high.
Assay [5] can be described thus: StAR promoter reporter inhibitors, counter-screen for LRH-1 inverse agonist project, cell-based, luminescence, high throughput (AID 651611; in the data active = inhibition above about 28%). Particulars: StAR promoter luciferase reporter counterscreen, at 3.6 µM, active compounds read high. A general note: Counterscreens check selectivity or assay interference.
Assay [6] has as its target Nuclear receptor subfamily 5 group A member 2 (Homo sapiens) (UniProt O00482). Kind of assay: LRH-1 (NR5A2) inverse agonists, retest, confirmation, cell-based, luminescence (AID 651613; in the data active = inhibition above about 42%;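 note: HEK293T cells co-transfected with LRH-1 and StAR promoter luciferase reporter; 0% = vehicle wells and 100% = parental cells lacking receptor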). Particulars: cell-based LRH-1 luciferase reporter, inverse agonism; at 3.6 µM; active compounds read high.
For assay [7], the target named is Steroidogenic factor 1 (Homo sapiens) (UniProt Q13285). Description: SF1 (NR5A1) inverse agonists, counter-screen for LRH-1 inverse agonist project, cell-based, luminescence, high throughput (AID 651614; in the data active = inhibition above about 44%;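 note: cells cotransfected with StAR promoter reporter and SF1 expression vector; 0% = vehicle on cells with receptor and 100% = vehicle on cells lacking receptor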). Particulars: cell-based SF1 luciferase reporter, at 3.6 µM, active compounds read high.
Chain of Steroidogenic factor 1 (Homo sapiens) (Q13285 whole entry, looked up, the tested form may be a part): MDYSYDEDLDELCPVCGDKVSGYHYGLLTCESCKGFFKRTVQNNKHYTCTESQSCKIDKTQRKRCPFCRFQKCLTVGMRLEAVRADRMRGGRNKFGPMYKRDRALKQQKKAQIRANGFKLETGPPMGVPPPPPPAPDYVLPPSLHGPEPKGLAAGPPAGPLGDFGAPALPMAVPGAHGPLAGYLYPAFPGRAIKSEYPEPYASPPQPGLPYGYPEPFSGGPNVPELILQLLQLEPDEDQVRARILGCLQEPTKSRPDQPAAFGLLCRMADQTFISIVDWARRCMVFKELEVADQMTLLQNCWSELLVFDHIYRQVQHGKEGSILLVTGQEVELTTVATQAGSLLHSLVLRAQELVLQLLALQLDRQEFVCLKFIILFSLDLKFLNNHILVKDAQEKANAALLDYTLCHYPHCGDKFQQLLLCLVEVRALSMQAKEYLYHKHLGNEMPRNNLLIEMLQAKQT
Assay [8] in a line: VP16 transactivation reporter inhibitors, counter-screen for LRH-1 inverse agonist project, cell-based, luminescence, high throughput (AID 651615; in the data active = inhibition above about 33%). The note with it: Gal4-VP16 luciferase reporter cells, at 3.6 µM, active compounds read high.
Assay [9] relates to transactivating tegument protein VP16 (Human herpesvirus 1). Kind of assay: VP16 transactivation reporter inhibitors, counter-screen for SRC2 inhibitor project, cell-based, luminescence, single concentration (AID 652007; in the data active = inhibition above about 36%). Particulars: cell-based VP16 transactivation luciferase reporter, at 8.9 µM, active compounds read high.
In assay [10] the target is Nuclear receptor coactivator 2 (Homo sapiens) (UniProt Q15596). Kind of assay: SRC2 coactivator transcriptional activity inhibitors, confirmation, cell-based, luminescence, HEK293, triplicate (AID 652008;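 active = mean inhibition above 46.5%, the solvent-only control mean plus 3 SD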;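 note: 0% = DMSO-treated cells and 100% = Gossypol at 36 µM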). The note with it: HEK293 GAL4-SRC2 luciferase reporter, at 8.9 µM, active compounds read high.
Chain of Nuclear receptor coactivator 2 (Homo sapiens) (Q15596 whole entry, looked up, the tested form may be a part): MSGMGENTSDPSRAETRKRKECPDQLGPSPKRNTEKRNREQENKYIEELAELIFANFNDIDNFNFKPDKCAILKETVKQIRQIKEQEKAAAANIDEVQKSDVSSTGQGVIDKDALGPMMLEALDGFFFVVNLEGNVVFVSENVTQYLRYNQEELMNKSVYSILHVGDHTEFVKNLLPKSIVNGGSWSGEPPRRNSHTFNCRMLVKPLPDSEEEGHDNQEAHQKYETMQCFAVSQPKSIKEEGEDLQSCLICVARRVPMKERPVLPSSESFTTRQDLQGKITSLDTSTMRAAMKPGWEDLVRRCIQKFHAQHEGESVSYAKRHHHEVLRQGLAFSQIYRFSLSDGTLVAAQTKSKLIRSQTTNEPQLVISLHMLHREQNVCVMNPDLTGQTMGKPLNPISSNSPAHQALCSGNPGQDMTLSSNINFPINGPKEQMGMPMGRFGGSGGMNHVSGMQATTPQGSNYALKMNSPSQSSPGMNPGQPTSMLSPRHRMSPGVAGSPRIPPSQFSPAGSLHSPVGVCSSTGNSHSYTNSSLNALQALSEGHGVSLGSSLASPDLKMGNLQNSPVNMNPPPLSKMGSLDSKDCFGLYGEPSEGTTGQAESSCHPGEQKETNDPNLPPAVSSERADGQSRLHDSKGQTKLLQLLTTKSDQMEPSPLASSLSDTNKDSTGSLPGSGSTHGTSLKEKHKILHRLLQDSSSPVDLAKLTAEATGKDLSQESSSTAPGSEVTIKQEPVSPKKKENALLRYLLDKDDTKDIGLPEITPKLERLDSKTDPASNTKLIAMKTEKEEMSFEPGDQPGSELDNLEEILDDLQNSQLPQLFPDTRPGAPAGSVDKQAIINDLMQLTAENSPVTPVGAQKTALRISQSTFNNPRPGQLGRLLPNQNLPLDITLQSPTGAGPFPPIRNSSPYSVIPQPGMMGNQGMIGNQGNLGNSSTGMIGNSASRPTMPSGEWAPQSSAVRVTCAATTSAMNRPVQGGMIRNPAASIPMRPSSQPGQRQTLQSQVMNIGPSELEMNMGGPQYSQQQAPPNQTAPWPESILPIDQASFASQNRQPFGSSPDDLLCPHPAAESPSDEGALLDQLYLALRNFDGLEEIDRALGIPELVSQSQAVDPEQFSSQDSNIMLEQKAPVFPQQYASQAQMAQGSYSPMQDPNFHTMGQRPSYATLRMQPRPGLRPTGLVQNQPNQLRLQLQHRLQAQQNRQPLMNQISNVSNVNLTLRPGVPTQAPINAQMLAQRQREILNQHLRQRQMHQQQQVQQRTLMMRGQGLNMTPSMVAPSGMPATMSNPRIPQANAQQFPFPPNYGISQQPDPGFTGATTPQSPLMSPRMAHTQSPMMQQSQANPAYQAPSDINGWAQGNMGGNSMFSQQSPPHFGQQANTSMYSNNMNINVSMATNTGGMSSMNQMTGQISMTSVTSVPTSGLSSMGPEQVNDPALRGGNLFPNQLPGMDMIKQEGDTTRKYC

Unmarked numbers belong to inactive results. Active and inactive are the calls of the source.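 Rule for the calls, unless noted: active = mean inhibition over 43.08%, the solvent-only control mean plus 3 SD; inactive = the rest.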

Chain of Nuclear receptor coactivator 3 (Homo sapiens) (Q9Y6Q9 whole entry, looked up, the tested form may be a part): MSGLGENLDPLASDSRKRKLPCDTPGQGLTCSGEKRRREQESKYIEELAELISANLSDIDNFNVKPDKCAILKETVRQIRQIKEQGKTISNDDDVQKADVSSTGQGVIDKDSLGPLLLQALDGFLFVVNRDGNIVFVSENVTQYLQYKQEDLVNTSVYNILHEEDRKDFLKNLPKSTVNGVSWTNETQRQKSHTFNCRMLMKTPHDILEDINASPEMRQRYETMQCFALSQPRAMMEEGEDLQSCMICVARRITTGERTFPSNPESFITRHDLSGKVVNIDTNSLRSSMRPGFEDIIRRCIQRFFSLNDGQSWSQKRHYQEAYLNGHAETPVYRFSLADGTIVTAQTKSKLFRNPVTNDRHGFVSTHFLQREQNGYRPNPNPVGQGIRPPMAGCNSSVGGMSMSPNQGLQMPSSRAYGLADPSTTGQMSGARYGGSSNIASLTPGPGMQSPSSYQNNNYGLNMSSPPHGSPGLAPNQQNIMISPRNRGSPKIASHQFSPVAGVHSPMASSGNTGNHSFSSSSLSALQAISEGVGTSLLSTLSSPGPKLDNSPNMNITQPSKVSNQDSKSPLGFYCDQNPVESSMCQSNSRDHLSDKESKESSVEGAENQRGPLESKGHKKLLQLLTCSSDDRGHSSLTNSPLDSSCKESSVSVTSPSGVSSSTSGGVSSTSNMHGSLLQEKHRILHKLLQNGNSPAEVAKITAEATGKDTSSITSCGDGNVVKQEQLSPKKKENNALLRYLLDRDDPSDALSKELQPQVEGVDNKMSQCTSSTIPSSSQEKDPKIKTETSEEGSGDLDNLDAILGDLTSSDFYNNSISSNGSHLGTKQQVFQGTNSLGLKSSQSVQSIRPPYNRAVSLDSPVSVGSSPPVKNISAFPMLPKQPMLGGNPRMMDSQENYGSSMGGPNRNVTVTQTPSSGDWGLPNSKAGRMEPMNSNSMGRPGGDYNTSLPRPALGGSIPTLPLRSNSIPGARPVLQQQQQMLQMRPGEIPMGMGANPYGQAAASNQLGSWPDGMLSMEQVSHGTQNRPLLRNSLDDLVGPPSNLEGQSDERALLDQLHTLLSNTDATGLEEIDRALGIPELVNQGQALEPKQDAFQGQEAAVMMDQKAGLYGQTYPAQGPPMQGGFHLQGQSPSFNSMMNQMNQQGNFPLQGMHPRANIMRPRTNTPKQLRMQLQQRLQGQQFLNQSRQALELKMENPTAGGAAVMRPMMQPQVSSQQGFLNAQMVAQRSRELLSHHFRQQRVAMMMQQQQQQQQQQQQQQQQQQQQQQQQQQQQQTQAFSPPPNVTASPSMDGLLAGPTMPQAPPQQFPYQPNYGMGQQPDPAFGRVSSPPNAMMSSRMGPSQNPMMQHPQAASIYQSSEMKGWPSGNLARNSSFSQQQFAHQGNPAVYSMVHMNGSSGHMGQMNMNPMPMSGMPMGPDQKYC
Chain of Nuclear receptor subfamily 5 group A member 2 (Homo sapiens) (O00482 whole entry, looked up): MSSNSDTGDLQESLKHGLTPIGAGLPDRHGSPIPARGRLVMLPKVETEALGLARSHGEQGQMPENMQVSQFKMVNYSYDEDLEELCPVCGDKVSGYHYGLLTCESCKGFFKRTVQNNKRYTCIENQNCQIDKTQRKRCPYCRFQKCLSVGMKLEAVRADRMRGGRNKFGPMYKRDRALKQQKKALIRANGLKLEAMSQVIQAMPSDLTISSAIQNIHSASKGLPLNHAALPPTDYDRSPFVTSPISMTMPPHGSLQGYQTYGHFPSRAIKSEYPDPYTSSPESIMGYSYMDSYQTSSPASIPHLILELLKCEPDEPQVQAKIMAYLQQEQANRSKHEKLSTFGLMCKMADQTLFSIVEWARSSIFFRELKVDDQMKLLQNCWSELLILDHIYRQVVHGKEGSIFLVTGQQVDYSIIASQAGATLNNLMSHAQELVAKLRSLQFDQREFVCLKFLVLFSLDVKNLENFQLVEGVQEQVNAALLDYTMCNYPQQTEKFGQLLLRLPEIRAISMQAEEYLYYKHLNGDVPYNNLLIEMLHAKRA

Consider `CC(=O)c1c(C)[nH]c(C(=O)OCC(=O)Nc2cccc(S(=O)(=O)N3CCCC3)c2)c1C`, for which the inhibition was 20.7% in [1]; 43.6% (active) in assay [2]; 5.87% in assay [3]; 38.3% (active) in assay [4]; 26.2% in [5]; 49.3% (active) in [6]. Further, the inhibition was 48.9% (active) in [7] and 51.7% (active) in assay [8].

Regarding `O=C(NC(Nc1nc2ccc([N+](=O)[O-])cc2s1)(C(F)(F)F)C(F)(F)F)c1ccccc1Cl`, the inhibition was 65.5% (active) in assay [1]; 86.2% (active) in [2]; 27.1% in assay [3]; 86% (active) in assay [4]; 82.2% (active) in assay [5]; 103% (active) in assay [6]. Besides, the figures for the inhibition in assay [7] and in assay [8] were 93.4% (active) and 89.8% (active), respectively.

Regarding `CC(C)(C)c1ccc(/C=N/Nc2ccc(C(=O)O)cc2)cc1`, the inhibition in assay [1] is 28.4%; in assay [2] it was 32.6% (active); in assay [3], 13.3%; in assay [4], 13.9%; in [5] it was -5.93%; in [6], -189%. Also, the values for the inhibition in assay [7] and in [8] were -79.9% and -20.1%, respectively.

Turning to `Cc1cc(C(=O)COC(=O)c2ccccc2Br)c(C)n1CC1CCCO1` (centres undefined), the inhibition in [1] is 77.5% (active); in assay [2], 71.7% (active); in [3], 60.3% (active); in [4], 51.9% (active); in assay [5], 57.3% (active); in assay [6] it was 20.4%. Besides, the inhibition in assay [7] was 51% (active); in assay [8] it was 48.6% (active); in assay [9], 66.2% (active); in [10], 90.6% (active).

`COc1ccc(-n2ncc3c(N(C)C4CCCCC4)ncnc32)cc1`: the inhibition was 63.9% (active) in [1]; 53.6% (active) in [2]; 37.6% in [3]; 40.1% (active) in [4]; 30% (active) in assay [5]; -23.3% in assay [6]. Besides, the inhibition in [7] was 28.6%; in assay [8], 20.2%; in [9] it was 42.7% (active); in [10] it was 80.3% (active).

As for `Cc1cc(C(=O)COC(=O)C2=COCCO2)c(C)n1-c1ccccc1`, the inhibition in assay [1] is 32.9%; in assay [2] it was 5.84%; in assay [3], -53.9%; in assay [4], -37.1%; in assay [5], 23.9%; in assay [6], -86.4%. Further, the inhibition is 26.1% in assay [7], -34.8% in assay [8], 68.8% (active) in assay [9] and 66.6% (active) in [10].

Take `Cc1cc(C(=O)COC(=O)c2ccccc2O)c(C)n1CC1CCCO1` (centres undefined): the inhibition in assay [1] is 88.8% (active); in assay [2] it was 85.1% (active); in [3], 81.2% (active); in assay [4], 76.8% (active); in [5], 73.5% (active); in assay [6], 64.9% (active). For the same molecule, the inhibition in assay [7] is 76.7% (active); in assay [8], 75.2% (active); in assay [9] it was 86.7% (active); in assay [10], 96.3% (active).

`O=C(NCCc1ccccc1)c1ccc2c(c1)OCCCO2`: the inhibition in assay [1] was 68.3% (active); in [2] it was 67.7% (active); in assay [3], 31.9%; in assay [4] it was 53.5% (active); in [5] it was 75.5% (active); in assay [6] it was 62.5% (active). For the same molecule, the inhibition in assay [7] was 78.5% (active); in assay [8] it was 66.5% (active); in assay [9], 78.8% (active); in [10], 87.7% (active).

On to `Cc1ccc(/C=C2\SC(=S)N(CCCC(=O)Nc3ccccn3)C2=O)cc1`, for which the inhibition was 49.1% (active) in assay [1]; 33.9% (active) in [2]; 55.7% (active) in [3]; 28.9% (active) in assay [4]; 57.5% (active) in [5]; 45.8% (active) in [6]. Also, the inhibition in assay [7] is 64.2% (active); in assay [8], 39.1% (active); in assay [9], 58.3% (active); in assay [10], 88.4% (active).

In the case of `Cc1ccccc1C(=O)N1CCN(c2ccc(NC(=O)c3ccc4c(c3)OCO4)cc2)CC1`, the inhibition in assay [1] is 55.4% (active); in [2], 72.5% (active); in assay [3] it was 60.7% (active); in [4], 72.9% (active); in [5], 60.1% (active); in [6] it was 75.1% (active). The inhibition in [7] was 76.1% (active); in [8] it was 80.7% (active); in [9] it was 10.2%; in [10] it was 27.1%.

On to `COc1cc(C=CC(=O)c2cc(OC)c(OC)c(OC)c2)cc(OC)c1OC`, for which the inhibition in assay [1] was 72.3% (active); in [2], 57.4% (active); in assay [3], 38.1%; in assay [4], 46.4% (active); in assay [5] it was 73.1% (active); in [6], 67.1% (active). Moreover, the inhibition was 76.1% (active) in assay [7], 69.1% (active) in [8], 47.7% (active) in [9] and 73% (active) in assay [10].

`CC(C)c1ccc(-c2nc3ccccc3s2)cc1`: the inhibition is 80.1% (active) in assay [1]; 73.8% (active) in assay [2]; 56% (active) in assay [3]; 53.8% (active) in assay [4]; 78.9% (active) in assay [5]; 42.9% (active) in assay [6]. Further, the inhibition in assay [7] was 74.5% (active); in assay [8], 51.7% (active); in assay [9] it was 64.7% (active); in assay [10] it was 86.8% (active).

Regarding `Cc1cc(C)c(C(=O)/C=C/c2cccc3ccccc23)c(=O)[nH]1`, the inhibition in assay [1] is 72.8% (active); in assay [2], 56.7% (active); in assay [3] it was 55.2% (active); in [4], 63.5% (active); in [5], 94% (active); in assay [6], 110% (active). The inhibition in assay [7] is 97.8% (active); in [8], 94.3% (active); in assay [9] it was 47.2% (active); in assay [10], 65.3% (active).

Turning to `NCC(=O)Nc1ccc(Cl)cc1C(=O)c1ccc[nH]1`, the inhibition in [1] was 66.1% (active); in assay [2], 45.8% (active); in assay [3], 47% (active); in assay [4] it was 39.9% (active); in assay [5], 49.4% (active); in assay [6] it was 55.3% (active). The inhibition was 62.3% (active) in assay [7], 39.2% (active) in assay [8], 21.2% in assay [9] and 43.5% in assay [10].

Broadly, the inhibition is the drop in the measured response relative to a control, in per cent.

For the origin of these results see PubChem BioAssay.
